Screens deposited in PubChem by The Scripps Research Institute Molecular Screening Center.
Hits are enriched below; roughly 3.4% of the tested compounds scored in any of these assays.
GPR151 ag: activators of human GPR151; activation, % at 11.2 µM; Q8TDV0; hit rate 1% among 650,000; PathHunter beta-arrestin GPR151 cells, luminescence; in the data active = activation above about 4.9%
MITF primary: inhibitors of human MITF; AlphaScreen MITF homodimerization, bead proximity signal; inhibition, % at 2.6 µM; hit rate 0.91% among 650,000; AID 1259374; in the data active = inhibition above about 50%
Target sequence (O75030 whole entry, looked up): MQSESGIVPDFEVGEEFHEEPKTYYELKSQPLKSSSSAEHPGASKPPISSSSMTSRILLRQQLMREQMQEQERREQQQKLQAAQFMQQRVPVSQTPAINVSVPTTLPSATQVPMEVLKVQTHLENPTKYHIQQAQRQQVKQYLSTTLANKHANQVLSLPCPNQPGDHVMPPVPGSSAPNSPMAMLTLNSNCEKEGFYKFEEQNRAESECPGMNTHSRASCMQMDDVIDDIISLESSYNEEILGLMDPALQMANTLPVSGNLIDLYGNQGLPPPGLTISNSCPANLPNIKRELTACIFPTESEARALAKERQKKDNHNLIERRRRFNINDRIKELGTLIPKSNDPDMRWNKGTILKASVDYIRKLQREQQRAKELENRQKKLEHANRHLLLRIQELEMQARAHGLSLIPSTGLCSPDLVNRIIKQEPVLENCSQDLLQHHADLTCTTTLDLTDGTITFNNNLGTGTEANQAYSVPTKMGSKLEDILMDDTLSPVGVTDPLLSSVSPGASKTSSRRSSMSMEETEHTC
FBW7 activator: activators of human E3 ligase FBW7; Q969H0; AlphaScreen FBW7–phospho-cyclin E peptide binding, activator screen; normalized activity (activation), % at 26.1 µM; hit rate 0.13% among 650,000; AID 1259310; in the data active = normalized activity above about 1.9%;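 note: purified mutant Fbw7 with reduced substrate affinity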
TEAD-YAP block: TEAD-YAP interaction inhibition; hit rate 1.4% among 640,000; HEK-TIYL cells, TEAD-Gal4/YAP UAS-luciferase luminescence; AID 1259422; inhibition, % at 9.12 µM; in the data active = inhibition above about 32%
A number is an active result; n = inactive.

SMILES	GPR151 ag	MITF primary	FBW7 activator	TEAD-YAP block
COc1cc(Nc2nc(C)cc(Nc3ccccc3)n2)cc(OC)c1OC	n	n	n	46
Cc1ccc2nc(C)c(C(=O)N(C)c3ccccc3)n2c1	n	n	n	n
CCN(CC)C(=O)c1ccc2nc(NC(=O)c3ccc(OC(C)=O)cc3)sc2c1	n	n	2.0	78
CC(C)N(CCNc1nc(Nc2nc3ccccc3n2C)nc2c1ncn2C(C)C)C(C)C	n	n	n	42.9
O=C(Nc1ccc(S(=O)(=O)NCCc2ccccc2)cc1)c1ccc([N+](=O)[O-])cc1	n	n	n	32
O=Cc1nc(-c2ccccc2)n2ccccc12	n	n	n	n
COc1cc2oc(=O)cc(C)c2cc1C=O	n	n	n	62
CCCN1CCN(c2cc(Nc3cccc(OC)c3)c3c4c(onc24)-c2ccccc2C3=O)CC1	n	61	n	n
Cc1ccc(Nc2c3c(c(C#N)c4nc5ccccc5n24)CCC3)cc1C	n	n	2.2	n
CCN(CC)S(=O)(=O)c1ccc(/C=C/C(=O)Oc2ccccc2)cc1	n	n	n	n
CN(Cc1cc([N+](=O)[O-])c2cccnc2c1O)C1CCCCC1	n	113.8	n	n
COc1ccc2cc(-c3nc4ccccc4[nH]3)c(=Nc3ccc(F)cc3)oc2c1	n	n	n	76
CC1CCCCN1c1ncnc(N)c1[N+](=O)[O-] (centres undefined)	n	n	n	41.5
COc1cccc2c1OC(c1ccc(F)c(F)c1)N1N=C(c3ccc(C)o3)CC21 (centres undefined)	n	n	n	33
O=C(N/N=C/c1ccc(Cl)cc1)C(=O)Nc1cccc(C(F)(F)F)c1	n	n	n	n
NCc1nc2ccncc2[nH]1	n	n	n	n
CCCOCCOC(=O)c1[nH]c2c(c1C)C(=O)CC(c1ccc(OC)c(OC)c1)C2 (centres undefined)	n	n	n	n
Nc1cc(=O)[nH]c(SCC(=O)c2c[nH]c3ccccc23)n1	n	n	n	n
Fc1ccc(-c2cnc3ccc(NCc4ccccn4)nn23)cc1	n	n	n	51
CCOc1ccc(-n2nc(C(=O)NCc3ccco3)c3ccccc3c2=O)cc1	n	n	n	n
COc1cc(OC)cc(C(=O)NCc2ccc(S(N)(=O)=O)cc2)c1	n	n	n	n
CCCCN(CC)C(=O)c1ccc(Cl)c([N+](=O)[O-])c1	n	n	n	n
CCCCCc1ccc(-c2ccc(C(=O)Oc3ccc(CC)cc3)cc2)nc1	n	n	n	n
COc1cccc(C2=NN3C(C2)c2cccc(OC)c2OC3c2cccc(Cl)c2)c1 (centres undefined)	n	n	n	n
Cc1cccc(N(C)S(=O)(=O)c2ccc3c(c2)oc(=O)n3C)c1	n	n	n	46
SMILES	GPR151 ag	MITF primary	FBW7 activator	TEAD-YAP block
Cc1ccccc1NC(=O)c1cccc([N+](=O)[O-])c1C	n	n	n	n
Oc1ccc(CCNc2nc(Nc3ccncc3)nc3c2ncn3-c2ccsc2)cc1	n	n	n	56
CCOc1ccc(S(=O)(=O)n2cnc3cc(C)c(C)cc32)cc1	n	n	n	34
CNc1nc(N/N=C/c2ccc(OC)c(OC)c2)nc(Nc2cccc(C(F)(F)F)c2)n1	n	n	n	53
O=C1CCCN1CCCNc1nc(Nc2ccc3ncccc3c2)nc2c1ncn2Cc1ccc(C(F)(F)F)cc1	n	n	n	n
O=C(NCCc1ccccc1)c1cc(F)c(F)cc1Cl	n	n	n	34
Cc1cccc(Cn2c(NCCO)nc3c2c(=O)n(C)c(=O)n3C)c1	n	n	n	42
CCn1c(Cc2ccccc2)nnc1SCC(=O)NC(C)(C)C	n	n	n	n
CN=c1scc(-c2cccs2)n1/N=C/c1ccc(O)c(O)c1O	n	n	n	71
COc1cccc(-c2csc(NC(=O)CN3C(=O)c4ccccc4C3=O)n2)c1	n	n	n	n
Oc1c(Cl)cc(CN2CCCC2)c2cccnc12	n	113	n	93
Cc1cnc(Nc2ccc(N3CCOCC3)cc2)nc1Nc1ccc(N2CCOCC2)cc1	n	n	n	42
NC(=O)c1ccc(-c2nc(NCCc3ccc(O)cc3)c3ncn(-c4ccsc4)c3n2)cc1	n	n	n	43.5
O=C(COc1ccccc1)NCCCS(=O)(=O)N1CCN(c2ncccn2)CC1	n	n	n	n
COc1ccc(CCn2c(=S)[nH]c3nccnc3c2=O)cc1OC	n	n	n	40
CC(C)(C)c1ccc(Oc2c(C(F)(F)F)oc3cc(OC(=O)c4cccs4)ccc3c2=O)cc1	n	n	n	94.3
CCC(c1nnnn1CCOC)N(Cc1cc2ccc(OC)cc2[nH]c1=O)C1CCCC1 (centres undefined)	n	n	n	58
COc1ccc(NC(=O)CN2C(=O)CC(c3ccco3)Sc3ccccc32)cc1OC (centres undefined)	n	n	n	n
Oc1c(CN2CCOCC2)cc(COCc2ccccc2)c2cccnc12	n	86	n	74
Cc1cccc(C(C)(C)C)c1OCCOCCN1CCOCC1	n	n	n	n
CCOC(=O)c1c2c(n(C)c1CN(C)C)C(=O)C(=O)c1ccc(Br)cc1-2	n	n	n	96
Oc1ccc(Cl)c(C(Nc2ccccn2)c2ccc3cccnc3c2O)c1 (centres undefined)	n	n	n	81
COc1cc(OC)cc(-c2cc3nc4c(c(NCCCn5ccnc5)n3n2)CCCC4)c1	n	n	2.4	n
CCCN(CCC)c1ncnc2c1cnn2-c1ccc(Cl)cc1	n	n	n	n
CC(=O)Nc1ccc(-n2c(C)ccc2C)c(C(=O)O)c1	n	57	n	n
SMILES	GPR151 ag	MITF primary	FBW7 activator	TEAD-YAP block
Cc1cccc(C)c1NC(=O)CSc1ncn[nH]1	n	n	n	n
Cc1cc(/C=c2\sc3nc4ccccc4n3c2=O)c(C)n1C1CCCC1	n	n	n	70.4
CN(Cc1ccccc1)c1ccnc2c(-c3cccc(C(=O)O)c3)cnn12	n	n	n	89
COc1cccc(NC(=O)c2sc(NC(=O)/C=C/c3ccccc3)nc2C)c1	n	n	n	55
O=C(COc1ccccc1)N1CCN(S(=O)(=O)c2cc3c4c(c2)CCC(=O)N4CCC3)CC1	n	n	n	n
Cc1[nH]ncc1-c1ccc(NC(=O)C2COc3ccc(F)cc3C2)c(N(C)CCN(C)C)c1 (centres undefined)	n	n	n	n
Cc1ccc(NC(=O)c2cc(S(=O)(=O)N3CCCCC3)ccc2F)cc1Cl	n	n	n	n
COCCNC(=S)NNC(=O)c1ccc(Cl)cc1Cl	n	n	n	n
COc1cc(C(=O)NN=C2CCCCCC2)cc(OC)c1OC	n	n	n	59.9
O=C1COc2cc(S(=O)(=O)CCC(=O)N3CCCc4ccccc43)ccc2N1	n	n	n	n
C#CCOc1ccc(/C=C2\C(=O)ON=C2C)cc1OC	n	68	n	n
Cc1ccc(C2C(C#N)=C(N)N(N(C)C)C3=C2C(=O)CCC3)cc1 (centres undefined)	n	n	n	n
O=C(O)/C=C/c1cccc(NS(=O)(=O)c2ccc([N+](=O)[O-])cc2)c1	n	n	n	n
CC(=O)N(/C=C1/Sc2ccccc2C1=O)c1ccc(C)cc1	n	n	n	59
Cc1ccc(OC(C)C(=O)NNC(=S)NCC2CCCO2)c([N+](=O)[O-])c1 (centres undefined)	n	n	n	n
CC1CCc2nc(N)c(C#N)c(-c3cccnc3)c2C1 (centres undefined)	n	n	1.9	50
Cc1ccc2c(c1)N(CC(=O)Nc1ccccc1C)C(=O)C(C)O2 (centres undefined)	n	n	n	n
